Results taken from PubChem BioAssay (NCI).
The panel holds about 79,000 compounds, 15% with a hit somewhere; the sample as a whole holds those more often. A number with no mark means an inactive call. Active and inactive are the calls of the source. Cut-off read from the data, not from the text of the source: active = growth inhibition above about 70%; inactive = the rest.

Experiment: NCI Yeast Anticancer Drug Screen. Data for the wt1 strain (AID 149);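 note: 0% = growth of vehicle-treated wt1 cultures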
Conditions: S. cerevisiae wt1 strain (SPY 50644) growth inhibition, stronger effect = higher value
Procedure: Growth inhibition of yeast strains with defined genetic alterations is measured as a screen for potential anti-cancer activity. Selected strains with alterations in DNA damage repair or cell cycle control were exposed to compounds and growth inhibition was measured relative to vehicle treated controls. The strain used in this assay is wt1

Row | SMILES | growth inhibition (at 1.2 µM) [%] | growth inhibition (at 3.7 µM) [%] | growth inhibition (at 11.0 µM) [%] | growth inhibition (at 33.0 µM) [%] | growth inhibition (at 100.0 µM)
1 | COc1cc2oc3ccccc3c(=O)c2cc1CSc1ccccc1N | -1 | -1 | -1 | -2 | 0%
2 | c1ccc2nc3c(nc2c1)sc1ccccc13 | 1 | 4 | 17 | 27 | 23%
3 | CCC[CH2][Ge]([CH2]CCC)([CH2]CCC)[O]C(=O)C(O)c1ccccc1 (stereo not given) | -4 | -5 | 11 | 60 | 99% (active)
4 | CCOP(=O)(OCC)/C(C#N)=C/c1ccc(-c2ccc(F)cc2F)o1 | -2 | -2 | -2 | -4 | -1%
5 | O=C(NCCNCCNC(=O)c1cc(-c2ccccc2)nc2ccccc12)c1cc(-c2ccccc2)nc2ccccc12 | -2 | -2 | -3 | -2 | 6%
6 | O=C1C(=C2CCCC2)CCC1CN1CCCCC1 (stereo not given) | 6 | 12 | 27 | 30 | 89% (active)
7 | O=C(O)c1cc2c(cc1S(=O)(=O)O)C1C(C3C2C2(Cl)C(Cl)=C(Cl)C3(Cl)C2(Cl)Cl)C2(Cl)C(Cl)=C(Cl)C1(Cl)C2(Cl)Cl (stereo not given) | 2 | 0 | 3 | 62 | 96% (active)
8 | CCN(CC)CCCNc1ccc([N+](=O)[O-])c2nc3ccc(OC)cc3c(NCCCN(CC)CC)c12 | -81 | 0 | -2 | -2 | 0%
